The source of these data is PubChem BioAssay AID1839 (Johns Hopkins Ion Channel Center, 2009).

SMILES strings stand for the structures. Out of some 2,400 compounds screened, about 220 (9.2%) were called active. What follows is part of a selection rich in actives, with near analogues and random picks from the rest. Values without a mark were called inactive.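 The calls were made as follows: active = signal change above the mean of dofetilide-free buffer controls plus 3 SD, so a positive margin; inactive = the rest.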

A short description of the assay: thallium signal changes without hERG – cell-based, CHO-K1 parental line, FluxOR thallium flux, counter-screen for hERG block protection project, confirmation (AID 1839).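 Also: compounds applied alone with no dofetilide to cells lacking hERG.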 The settings on record: CHO-K1 parental cells, FluxOR thallium flux fluorescence; at 10 µM.
With `Cc1ccc(NC(=O)CN2C(=O)S/C(=C\c3ccc(-c4cccc(C(=O)O)c4C)o3)C2=O)cc1`, the signal change vs control minus 3*SD hit threshold (margin above threshold, higher = more increase) was -30.6%. Consider `O=C(N/N=C/c1cc(Cl)ccc1O)c1ccccc1Br`, for which the signal change vs control minus 3*SD hit threshold (margin above threshold, higher = more increase) was -21.5%.

For `Cc1ccc(NC(=O)c2c([N+](=O)[O-])c(C(C)(C)C)nn2C)cc1`, the signal change vs control minus 3*SD hit threshold (margin above threshold, higher = more increase) was -22.3%. On to `CCCCCC/C(C)=C1/SC(=S)NC1=O`, for which the signal change vs control minus 3*SD hit threshold (margin above threshold, higher = more increase) is 39.1% (active). For `O=C(NC(=S)N1CCc2ccccc21)c1ccccc1`, the signal change vs control minus 3*SD hit threshold (margin above threshold, higher = more increase) was -2.8%. Take `C/C(=N/NC(=O)c1ccncc1)c1ccc2c(c1)OCO2`: the signal change vs control minus 3*SD hit threshold (margin above threshold, higher = more increase) is -30.7%. Turning to `CCOc1ccc(/C=C2/SC(=O)NC2=S)cc1`, the signal change vs control minus 3*SD hit threshold (margin above threshold, higher = more increase) was 39% (active). `CCN(C(=S)NC(=O)c1ccccc1Br)C1CCCCC1`: the signal change vs control minus 3*SD hit threshold (margin above threshold, higher = more increase) was 16.2% (active). Take `O=c1c2ccccc2nc(-c2ccccc2)n1O`: the signal change vs control minus 3*SD hit threshold (margin above threshold, higher = more increase) was -24.1%.

With `CCOc1ccc2nc(N3C(=O)/C(=C/c4ccccc4)NC3=S)sc2c1`, the signal change vs control minus 3*SD hit threshold (margin above threshold, higher = more increase) is -18.8%. Turning to `COc1ccc(-n2c(O)c(/C=C3\C=Nc4ccccc43)c(=O)[nH]c2=O)cc1`, the signal change vs control minus 3*SD hit threshold (margin above threshold, higher = more increase) is -43%. Consider `CC(=O)Nc1ccc(NC(=O)CSc2ncc(C(=O)Nc3ccc(Cl)cc3)c(=O)n2C)cc1`, for which the signal change vs control minus 3*SD hit threshold (margin above threshold, higher = more increase) is -22.1%. The same measure for `Cc1[nH]n(-c2cccc3ccccc23)c(=O)c1/C=N/c1sc2c(c1C#N)CCC2`: -19.1%; for `CCOc1ccc2nc(/N=C/c3c(C)[nH]n(-c4ccccc4)c3=O)sc2c1`: 53.3% (active); for `Cc1ccc(C(=O)N2CCN(c3ccccc3)CC2)cc1S(=O)(=O)N1CCCC1`: -7.2%.

`COc1ccc(C(=O)CC(=O)C(=O)Nc2ccc(C)c(C)c2)cc1`: the signal change vs control minus 3*SD hit threshold (margin above threshold, higher = more increase) was -27.5%. `O=C(NC(=S)N1CCc2ccccc21)c1ccc(Br)o1`: the signal change vs control minus 3*SD hit threshold (margin above threshold, higher = more increase) was -18.4%.

Turning to `CC(C)N(Cc1ccccc1)C(=S)NC(=O)C1(C)CC1(Cl)Cl` (stereo not drawn), the signal change vs control minus 3*SD hit threshold (margin above threshold, higher = more increase) is -9.7%. In the case of `Cc1c(C(=O)N/N=C/c2ccccn2)nnn1-c1nonc1N`, the signal change vs control minus 3*SD hit threshold (margin above threshold, higher = more increase) was -22.2%. For the compound `O=c1c2ccccc2nc(-c2cccc(Cl)c2)n1O`, the signal change vs control minus 3*SD hit threshold (margin above threshold, higher = more increase) is 0.8% (active). With `CC(C)Nc1nc(SCC(N)=O)nc(N2CCOCC2)n1`, the signal change vs control minus 3*SD hit threshold (margin above threshold, higher = more increase) is -27.8%. Regarding `COc1cc(/C=N/n2cnc3scc(-c4cccs4)c3c2=O)cc(OC)c1OC`, the signal change vs control minus 3*SD hit threshold (margin above threshold, higher = more increase) was -32%. Take `CSc1nc2c(c(=O)[nH]1)C(c1ccc(Br)cc1)CC(=O)N2` (stereo not drawn): the signal change vs control minus 3*SD hit threshold (margin above threshold, higher = more increase) is -22.1%.

In the case of `COCCNC(=O)C1CCN(S(=O)(=O)N2CCC3(CC2)OCCO3)CC1`, the signal change vs control minus 3*SD hit threshold (margin above threshold, higher = more increase) is -40.3%.

Take `CCOC(=O)N1CCN(C(=O)CCn2c(=S)[nH]c3ccsc3c2=O)CC1`: the signal change vs control minus 3*SD hit threshold (margin above threshold, higher = more increase) is -14.4%. Take `O=C(O)c1ccccc1NC(=O)c1cc2ccccc2oc1=O`: the signal change vs control minus 3*SD hit threshold (margin above threshold, higher = more increase) was -21.3%. The same measure for `Cc1ccc(/C=N/N2C(=O)c3ccccc3NC2c2ccc(C)cc2)cc1` (stereo not drawn): -30%. As for `COc1cccc(NC(=O)c2nn(-c3ccc(OC)cc3OC)c(=O)c3ccccc23)c1`, the signal change vs control minus 3*SD hit threshold (margin above threshold, higher = more increase) was -26.1%. Turning to `CCOC(=O)N1CCN(C(=O)COC(=O)c2cc(Cl)c(O)c(Cl)c2)CC1`, the signal change vs control minus 3*SD hit threshold (margin above threshold, higher = more increase) is -24.7%.

`COc1cccc(C=NCC(C)N=Cc2cccc(OC)c2O)c1O` (stereo not drawn): the signal change vs control minus 3*SD hit threshold (margin above threshold, higher = more increase) is -13.1%. Turning to `Nn1c(SCC(=O)Nc2ccc(OC(F)F)cc2)nnc1-c1ccco1`, the signal change vs control minus 3*SD hit threshold (margin above threshold, higher = more increase) was -27%. As for `COc1cccc(N=Nc2ccc(O)c3ncccc23)c1`, the signal change vs control minus 3*SD hit threshold (margin above threshold, higher = more increase) is -23.6%. The same measure for `Cc1sc2nc(C(C)C)nc(SCC(=O)NCc3ccco3)c2c1C`: -12.6%; for `O=C(NC(=S)NCc1ccccc1)c1ccc(Br)o1`: 39.2% (active). Regarding `CC(/C=C1\SC(=S)N(c2ccc(C(=O)O)cc2)C1=O)=C\c1ccccc1`, the signal change vs control minus 3*SD hit threshold (margin above threshold, higher = more increase) is -40.7%. Consider `Fc1cccc2sc(Nc3nnc(-c4ccco4)o3)nc12`, for which the signal change vs control minus 3*SD hit threshold (margin above threshold, higher = more increase) is -13.8%.

On to `O=C(NC(=S)N(CCO)Cc1ccccc1)c1cc(Br)ccc1Cl`, for which the signal change vs control minus 3*SD hit threshold (margin above threshold, higher = more increase) was -12.2%. For the compound `COc1cc(OC)cc(-c2nc3ccccc3c(=O)n2OC(=O)c2ccc(Br)cc2)c1`, the signal change vs control minus 3*SD hit threshold (margin above threshold, higher = more increase) is -34.9%. For `Cc1ccc(C)c(NC(=S)NC(=O)c2cncc(Br)c2)c1`, the signal change vs control minus 3*SD hit threshold (margin above threshold, higher = more increase) was -24.9%. The same measure for `CNC(=S)N/N=C/c1cc(Br)cc(Br)c1O`: -14.8%; for `CCOC(=O)c1sc2nc(C)[nH]c(=S)c2c1C`: -9.2%; for `CN(C)CCOC(=O)C1(c2ccccc2)CCCC1`: -31.9%. In the case of `CC1=CN2C(=N)/C(=C/c3ccc(Sc4ccc(Cl)cc4)o3)C(=O)N=C2S1`, the signal change vs control minus 3*SD hit threshold (margin above threshold, higher = more increase) was -23.1%. Turning to `Oc1c(Cl)cc(CN2CCCCC2)c2cccnc12`, the signal change vs control minus 3*SD hit threshold (margin above threshold, higher = more increase) is -25.2%.

`COc1cc(NC(=O)c2ccccc2)c(OC)cc1NC(=O)Cc1ccc(Br)cc1`: the signal change vs control minus 3*SD hit threshold (margin above threshold, higher = more increase) is -10.9%. On to `COc1ccccc1NC(=O)C(=O)NNC(=O)c1ccco1`, for which the signal change vs control minus 3*SD hit threshold (margin above threshold, higher = more increase) was 6.5% (active). Take `COc1ccc(C(=O)NC(=S)N(Cc2ccccc2)Cc2ccccc2)cc1`: the signal change vs control minus 3*SD hit threshold (margin above threshold, higher = more increase) was 7.4% (active). With `O=C(c1ccccc1)c1nccn1-c1ccc(Cl)nn1`, the signal change vs control minus 3*SD hit threshold (margin above threshold, higher = more increase) was -27.6%.
